44 sequences from the supplement of paper PMC11417369 can be followed below.

The full ranking holds about 25,000 sequences; the median of “ln(normalized median fluorescence intensity)” is about 9.3, and the highest 2% start at about 10. Shown is part of a subset that was picked to be rich in the highest values.

The test system of the experiment is PF3D7_0420300 AP2 domain 1 (GST-tagged). Briefly: gcPBM binding intensity (ln(normalized median fluorescence intensity)); higher = stronger DNA binding. The procedure, abridged:
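DNA-binding domains from P. falciparum, fused to GST and produced in E. coli, were put on an Agilent 4 × 180k double-stranded probe array for 1 h in 1× PBS holding 1% milk, 0.2 mg/ml BSA, 0.5% salmon testes DNA and 0.03% Triton X-100. Probes were primer-extended, 36 bp long and drawn from intergenic genomic regions, with negative controls included. After Alexa488 anti-GST antibody detection and a 488 nm scan, binding intensity was set as the highest Masliner-normalised natural-log median intensity across replicate spots of either probe orientation.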
On to “TGTATTAACAAAAAGGTGCGGATATATATAAAAAAT [GTGCAC_site9473]”, for which the “gcPBM binding intensity (ln)” value was 9.61.

For “CCCATTTTGACAAAAAGTACAAGTTCAGGTTTTATA [XGTACX_site1532]”, the “gcPBM binding intensity (ln)” value came out at 9.22. Consider “GTGTATTTTGTGCGCACACACATGCAAAAAGAAATA [CACACA_site6660]”, for which the “gcPBM binding intensity (ln)” value amounted to 9.55.

Take “ATTTTTATACGTTTTTTTTTTTTTTTTTTTTATTTA [CACACA_negctrl_site1142]”: the “gcPBM binding intensity (ln)” value came to 9.62. The result for “TAATAATTATTGCACGCACACAAAAACCTATAGATT [CACACA_site2931]” reads 9.45; that for “TATATATATATTTATACACACACATATATTTATATA [CACACA_site8054]”, 9.59; that for “AACAATATATTGAATAGTACATATATATAAACATAT [XGTACX_site2811]”, 9.46.

For “TACACTTTTTATGAAGTGCATGTATAGCTCTTAAAA [GTGCAC_site9595]”, the “gcPBM binding intensity (ln)” value stood at 8.78. The result for “CAAAAAAAATTATACACACACACACCCATATATATA [CACACA_site1044]” reads 10.2. The result for “TAAATATATAAATACACACACACCAAAGCAATAGAT [CACACA_site5605]” reads 10.2; that for “AACAGATAAAAGGGTACACACATATATACAAGTACA [CACACA_site7959]”, 9.9. Next, “CACTAAAAGAAACACACACACACACCCATATATATA [CACACA_site4151]”: 10.2. “AAAAAGAAAAAAAACACACACAAATATAAATAAATA [CACACA_site1183]”: the “gcPBM binding intensity (ln)” value came to 9.98. In the case of “GTACCTATTTCATACACACACACACCCAAACAAACA [CACACA_site976]”, the “gcPBM binding intensity (ln)” value came to 10.3. Consider “TATTTTATTTTTTTATGTACACAAAAAAAAAAAAAA [XGTACX_site945]”, for which the “gcPBM binding intensity (ln)” value amounted to 8.63.

In the case of “TAATAAAAGATATATACACACAAATAAATAAATAAA [CACACA_site7818]”, the “gcPBM binding intensity (ln)” value worked out at 9.72. The result for “ACCACCATATAACATACATGCATCTTTTTTCCCTTC [TGCATGCA_site583]” reads 9.79; that for “CACGCATATATACATACATGCATATATACATCCATG [TGCATGCA_site667]”, 9.27. Next, “TATATATTATATATATGTACTTATTCATATATATAA [XGTACX_site3860]”: 9.06; “AAAAAAAACAGACACACACACATTCAATATAAAACA [CACACA_site41]”: 10.2; “CACCCACACCAACACACACACATATATAATATATAT [CACACA_site595]”: 10.1.

With “AAACTTGACGGACACACACACACATATATAAAAAAA [CACACA_site4577]”, the “gcPBM binding intensity (ln)” value was determined as 10. As for “AACATTTTTAAATATATAAAAATATATATATATATA [XGTACX_negctrl_site551]”, the “gcPBM binding intensity (ln)” value amounted to 8.97.

On to “CAAATATATATTTTCTGTACAAATACAATTAATACT [XGTACX_site2694]”, for which the “gcPBM binding intensity (ln)” value came out at 9.13. Turning to “CGTGGGAGCAGACACACACACACACCCATATATATA [CACACA_site334]”, the “gcPBM binding intensity (ln)” value was 10.1. The result for “ATACTAACATTTTTTTGTACATATAACTATAAAATA [XGTACX_site1033]” reads 9.16; that for “AGGATATATAATTAAGTGCATTAATTCAAAATAAAA [GTGCAC_site9702]”, 9.17; that for “TGATTCATTGATAAGGGTACATTTATAATTATGATA [XGTACX_site6319]”, 9.02. The result for “ATATAATAAAATGACACACGCATATATATATATATA [CACACA_site2789]” reads 9.33; that for “GCTTATAAAGGCAGAAGTACTGTATTCCTATATATA [XGTACX_site8865]”, 9.22. As to “AATATATACATATATACACACACATATATATATATA [CACACA_site8907]”, the “gcPBM binding intensity (ln)” value was 9.75. The result for “CATATATAAATATATACACACATACATACATACATA [CACACA_site5988]” reads 9.67; that for “TACACCAAAAAAAAACGTACAAAATCCCACCCAGAC [XGTACX_site4622]”, 10.6. Next, “GTTTTCTAGTGGGGGTGTACATATTTATATTTAATA [XGTACX_site8378]”: 10.2; “AGCACAGACGGACACACACACACACCCACAGACACA [CACACA_site4358]”: 10.2. With “TTAAACTTGAAACACACACACACACCGATATAAAAA [CACACA_site4578]”, the “gcPBM binding intensity (ln)” value was 10.2. Next, “TAAAAGTTGAAGCACACACACAAAAGAAATACAATA [CACACA_site6649]”: 10.1; “CAAATAAATATTAAAAGTACACACAGATACACTAAT [XGTACX_site3749]”: 9.88. With “TTTATTAAGAAACACACACACACACCCAAAATAAAA [CACACA_site242]”, the “gcPBM binding intensity (ln)” value was 10. The result for “GATTAAAATCAAAGGTGTACGCACAAATAAGTCCCA [XGTACX_site4360]” reads 9.3; that for “AAACAAAAAATATATACACACTAAACATAAAAAAAA [CACACA_site4185]”, 9.83; that for “TATATATATATAGGTTGTACATTTTGATGTTTACGT [XGTACX_site5503]”, 9.42. As to “TAAATACAGAAACACACACACAAATATATACATACA [CACACA_site2880]”, the “gcPBM binding intensity (ln)” value is 10.1. On to “CCCACAGACGGACACACACACACACCGACACATATA [CACACA_site4356]”, for which the “gcPBM binding intensity (ln)” value was 10.2.
